The values that follow come from the supplement of paper PMC9942566.

± gives the standard deviation of the averaged measurements.

The assay concerns Serratia marcescens K904 PosmB-luxCDABE reporter (pMQ747). The assay can be described thus: PosmB-lux reporter fold induction (RLU/OD600 relative to no-compound control), highest over Biolog concentrations; higher = stronger Rcs reporter activation. The note with it: wild type K904; 4 h. As for the experimental part: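 Serratia marcescens K904 (wild type) or its isogenic ΔrcsB mutant, carrying the Rcs-dependent PosmB-luxCDABE reporter plasmid pMQ747, was grown in LB at OD600 0.1 in Biolog Phenotype MicroArray plates PM11-20 for 4 h at 30-32°C. Each compound is present at 3-4 proprietary concentrations (not stated); per the Fig. S1 legend the value given is the highest fold over those wells. Three independent trials.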
For `CCCCCCCCCCCC[N+](C)(C)C` [Dodecyltrimethyl ammonium bromide] (Biolog plate: PM12, well positions: H9-12), the “PosmB-lux reporter fold induction” value worked out at 2.03 ± 0.22. Next, `Cn1nnnc1SCC1=C(C(=O)O)N2C(=O)[C@@H](NC(=O)[C@H](OC=O)c3ccccc3)[C@H]2SC1` [cefamandole nafate] (Biolog plate: PM17, well positions: G5-8): 1.96 ± 0.53; `Cc1noc(NS(=O)(=O)c2ccc(N)cc2)c1C` [sulfisoxazole] (Biolog plate: PM18, well positions: C5-8): 0.979 ± 0.2. For `O=C(N[C@H](CO)[C@H](O)c1ccc([N+](=O)[O-])cc1)C(Cl)Cl` [Chloramphenicol] (Biolog plate: PM14, well positions: F1-4) the value was 2.41 ± 1.1.

`O=[Si](O)O` [sodium metasilicate] (Biolog plate: PM18, well positions: E1-4): the “PosmB-lux reporter fold induction” value came to 1.11 ± 0.32. Next, `CO[C@H]1C[C@H](O[C@H]2[C@H](C)[C@@H](O[C@@H]3O[C@H](C)C[C@H](N(C)C)[C@H]3O)[C@@H](C)C[C@@]3(CO3)C(=O)[C@H](C)[C@@H](O)[C@@H](C)[C@@H](C)OC(=O)[C@@H]2C)O[C@@H](C)[C@@H]1O` [Oleandomycin] (Biolog plate: PM15, well positions: F5-8): 3.29 ± 1.7; `C[n+]1cc2c3c(ccc2c2ccc4cc5c(cc4c21)OCO5)OCO3` [Sanguinarine] (Biolog plate: PM14, well positions: A9-12): 1.83 ± 0.71; `CNC(C)C1CCC(N)C(OC2C(N)CC(N)C(OC3OCC(C)(O)C(NC)C3O)C2O)O1` (stereo not given) [Gentamicin] (Biolog plate: PM11, well positions: G5-8): 1.41 ± 0.081. On to `CN[C@@H]1[C@@H](O[C@H]2O[C@H](CO)[C@@H](N)[C@H](O)[C@H]2O)OC2C[C@@H](N)[C@@H](O[C@H]3[C@H](O)[C@@H](O)[C@H](N)C[C@@H]3N)OC2[C@@H]1O` (stereo not given in full) [apramycin] (Biolog plate: PM20, well positions: A5-8), for which the “PosmB-lux reporter fold induction” value was 1.85 ± 0.71. Consider `CSc1ccc2c(c1)N(CCC1CCCCN1C)c1ccccc1S2` (stereo not given) [thioridazine] (Biolog plate: PM20, well positions: C1-4), for which the “PosmB-lux reporter fold induction” value worked out at 0.902 ± 0.17. Next, `CO[C@@H]1[C@@H](O[C@@H]2O[C@H](C)[C@@H](O[C@H]3C[C@@](C)(O)[C@@H](OC(=O)CC(C)C)[C@H](C)O3)[C@H](N(C)C)[C@H]2O)[C@@H](CC=O)C[C@@H](C)[C@@H](O)/C=C/C=C/C[C@@H](C)OC(=O)C[C@H]1OC(C)=O` [josamycin] (Biolog plate: PM19, well positions: A2-4): 1.27 ± 0.74. Next, `CC[C@H]1OC(=O)C[C@@H](O)[C@H](C)[C@@H](O[C@@H]2O[C@H](C)[C@@H](O[C@H]3C[C@@](C)(O)[C@@H](O)[C@H](C)O3)[C@H](N(C)C)[C@H]2O)[C@@H](CC=O)C[C@@H](C)C(=O)/C=C/C(C)=C/[C@@H]1CO[C@@H]1O[C@H](C)[C@@H](O)[C@@H](OC)[C@H]1OC` [Tylosin] (Biolog plate: PM13, well positions: H9-12): 1.21 ± 0.18; `CC1COc2c(N3CCN(C)CC3)c(F)cc3c(=O)c(C(=O)O)cn1c23` (stereo not given) [Ofloxacin] (Biolog plate: PM11, well positions: H9-12): 1.25 ± 0.35; `CO[C@@H]1[C@@H](OC(N)=O)[C@@H](O)[C@H](Oc2ccc3c(O)c(NC(=O)c4ccc(O)c(CC=C(C)C)c4)c(=O)oc3c2C)OC1(C)C` [Novobiocin] (Biolog plate: PM12, well positions: D9-12): 4.98 ± 0.98. For `CO/N=C(\C(=O)N[C@@H]1C(=O)N2C(C(=O)O)=C(CSc3nc(=O)c(O)nn3C)CS[C@H]12)c1csc(N)n1` [Ceftriaxone] (Biolog plate: PM11, well positions: G1-4) the value was 1.64 ± 0.43; for `[Cl][Cu][Cl]` [Cupric chloride] (Biolog plate: PM13, well positions: H1-4), 1.13 ± 0.12; for `CO[C@H]1/C=C/O[C@@]2(C)Oc3c(C)c(O)c4c(O)c(c(/C=N/N5CCN(C)CC5)c(O)c4c3C2=O)NC(=O)/C(C)=C\C=C\[C@H](C)[C@H](O)[C@@H](C)[C@@H](O)[C@@H](C)[C@H](OC(C)=O)[C@@H]1C` [Rifampicin] (Biolog plate: PM12, well positions: H5-8), 4.01 ± 0.98. For `N.N.N.N.N.N.[Cl-].[Cl-].[Cl-].[Co+3]` [hexammine cobalt (III) chloride] (Biolog plate: PM19, well positions: H1-4), the “PosmB-lux reporter fold induction” value was 1.64 ± 0.12. Next, `Nc1ccc(S(=O)(=O)Nc2ncccn2)cc1` [Sulfadiazine] (Biolog plate: PM12, well positions: E5-8): 2.21 ± 0.27; `CC1(C)S[C@@H]2[C@H](NC(=O)[C@H](N)c3ccccc3)C(=O)N2[C@H]1C(=O)O` [Ampicillin] (Biolog plate: PM13, well positions: A2-4): 1.39 ± 0.02. Next, `On1ccccc1=S` [1-Hydroxy-pyridine-2-thione] (Biolog plate: PM14, well positions: C5-8): 4.06 ± 1.3.

As to `CC(=O)O[C@H]1C[C@@]2(C)[C@@H](C[C@@H](O)[C@H]3[C@@]4(C)CC[C@@H](O)[C@@H](C)[C@@H]4CC[C@@]32C)/C1=C(\CCC=C(C)C)C(=O)O` [Fusidic acid] (Biolog plate: PM15, well positions: C5-8), the “PosmB-lux reporter fold induction” value amounted to 1.01 ± 0.48.

Consider `CO[C@H]1C[C@H](O[C@H]2[C@H](C)[C@@H](O[C@@H]3O[C@H](C)C[C@H](N(C)C)[C@H]3OC(C)=O)[C@@H](C)C[C@@]3(CO3)C(=O)[C@H](C)[C@@H](OC(C)=O)[C@@H](C)[C@@H](C)OC(=O)[C@@H]2C)O[C@@H](C)[C@@H]1OC(C)=O` [troleandomycin] (Biolog plate: PM20, well positions: H9-12), for which the “PosmB-lux reporter fold induction” value was found to be 1.36 ± 0.24. For `CCn1cc(C(=O)O)c(=O)c2cc(F)c(N3CCNC(C)C3)c(F)c21` (stereo not given) [Lomefloxacin] (Biolog plate: PM11, well positions: B9-12) the value was 1.5 ± 0.2. Next, `CCN1CCN(C(=O)N[C@@H](C(=O)N[C@@H]2C(=O)N3[C@@H]2SC(C)(C)[C@@H]3C(=O)O)c2ccccc2)C(=O)C1=O` [Piperacillin] (Biolog plate: PM14, well positions: F5-8): 3.19 ± 1.8. On to `CC1(C)S[C@@H]2[C@H](NC(=O)[C@H](NC(=O)N3CCNC3=O)c3ccccc3)C(=O)N2[C@H]1C(=O)O` [Azlocillin] (Biolog plate: PM13, well positions: B1-4), for which the “PosmB-lux reporter fold induction” value stood at 1.96 ± 0.43. For `C1COCCOCCOCCOCCOCCO1` [18-crown-6 ether] (Biolog plate: PM20, well positions: D9-12) the value was 2.22 ± 0.31; for `NC[C@@H]1O[C@H](O[C@H]2[C@@H](O)[C@H](O[C@@H]3[C@@H](O)[C@H](N)C[C@H](N)[C@H]3O[C@H]3O[C@H](CN)[C@@H](O)[C@H](O)[C@H]3N)O[C@@H]2CO)[C@H](N)[C@@H](O)[C@@H]1O` [Neomycin] (Biolog plate: PM11, well positions: F9-12), 1.51 ± 0.15; for `CCCCCCCC[N+](C)(CCCCCCCC)CCCCCCCC` [methyltrioctyl-ammonium chloride] (Biolog plate: PM19, well positions: B1-4), 1.17 ± 0.32. For `COc1ccc(C[C@H](N)C(=O)N[C@H]2[C@@H](O)[C@H](n3cnc4c(N(C)C)ncnc43)O[C@@H]2CO)cc1` [Puromycin] (Biolog plate: PM15, well positions: F9-12) the value was 1.9 ± 0.2. For `CCn1cc(C(=O)O)c(=O)c2cc(F)c(N3CCNCC3)cc21` [norfloxacin] (Biolog plate: PM16, well positions: B1-4) the value was 1.02 ± 0.2. With `COc1cc(Cc2cnc(N)nc2N)cc(OC)c1OC` [trimethoprim] (Biolog plate: PM16, well positions: B9-12), the “PosmB-lux reporter fold induction” value was determined as 1.93 ± 0.91. For `O=C(O)/C=C/c1ccccc1` [cinnamic acid] (Biolog plate: PM19, well positions: C9-12) the value was 9.92 ± 5.1; for `CC(C)c1nc2nc(N)nc(N)c2nc1C(C)C` [2,4-Diamino-6,7-diisopropyl-pteridine] (Biolog plate: PM12, well positions: E1-4), 2.38 ± 0.48; for `CCOc1ccc2ccccc2c1C(=O)N[C@@H]1C(=O)N2[C@@H]1SC(C)(C)[C@@H]2C(=O)O` [Nafcillin] (Biolog plate: PM11, well positions: D9-12), 2.29 ± 0.21.

Take `[Cl-].[Li+]` [lithium chloride] (Biolog plate: PM17, well positions: F1-4): the “PosmB-lux reporter fold induction” value worked out at 1.51 ± 0.57.

Take `Cc1cc(O)cc(C)c1Cl` [chloroxylenol] (Biolog plate: PM16, well positions: H5-8): the “PosmB-lux reporter fold induction” value was 2.08 ± 0.6. Next, `O=C([O-])c1ccccc1O.[Na+]` [sodium salicylate (NSAID)] (Biolog plate: PM17, well positions: B1-4): 5.52 ± 2. Next, `CCCCCCCCCCCC[N+](C)(C)CCOc1ccccc1` [Domiphen bromide] (Biolog plate: PM15, well positions: D5-8): 1.98 ± 0.26; `Nc1ccn(C2OC(CO)C(O)C2O)c(=O)n1` [Cytosine-1-beta-D-arabino-furanoside] (Biolog plate: PM13, well positions: E1-4): 1.5 ± 0.15.
